# Screening data as filed in PubChem BioAssay.
# Sampled rows, rich in hits. Any-hit rate of the full collection: about 2.8%.
# CDK5 p35 inh – blocks human CDK5/p35 kinase activity | Recombinant CDK5/p35, ADP-Glo luminescence, 60 min | inhibition, % at 10 µM | 0.01% of 330,000 active | AID 488839;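 active = highest replicate inhibition of at least 50% and at least 75% of replicates reaching 50%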
# PglD inh – PglD (C. jejuni) enzyme inhibition | inhibition, % at 12.5 µM | 0.098% of 360,000 active | purified PglD enzyme, DTNB colorimetric CoA detection; in the data active = inhibition above about 16%, passing the limit was not always enough
# FGF22 binding – FGF22 (human) thermal shift binding | Q9HCT0 | recombinant FGF22 thermal shift, SYPRO orange fluorescence; percent of sucrose octasulfate shift, DMSO zero | activity (Tm shift, normalised), % at 9.99 µM | 1.5% of 340,000 active | AID 651658;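 active = mean Tm shift, scaled 0 neutral to 100 positive control, at about 1.3% or above, every replicate too, limit read from the data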
# SIRT5 inh – inhibitors of human sirtuin-5 desuccinylase; inhibition, % at 15 µM; Purified SirT5, succinyl-peptide AMC, trypsin-coupled fluorescence; Q9NXA8; 1.1% of 330,000 active; in the data active = inhibition above about 15%
# PvdQ acylase – blocks Pseudomonas aeruginosa PvdQ acylase activity; purified PvdQ acylase, fluorescence plate reader; inhibition, % at 10 µM; 0.063% of 340,000 active; in the data active = inhibition above about 30%, passing the limit was not always enough
# dFosB activator – activators of mouse delta FosB homodimer; P13346; activation, % at 25 µM; 0.99% of 340,000 active; AID 493131; purified delta FosB, TAMRA-CDK5 oligo fluorescence polarization; percent of positive-control signal above neutral wells;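 active = mean activation above about 17%, with every replicate also reaching it, limit read from the data, passing the limit was not always enough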
# Numbers stand for hits; – = inactive; ? = inconclusive; · = not tested or not shown; ! = not confirmed by another sample.
SMILES,CDK5 p35 inh,PglD inh,FGF22 binding,SIRT5 inh,PvdQ acylase,dFosB activator
Cc1ccc(S(=O)(=O)N(C)C[C@H]2OCCCC[C@H](C)Oc3ccc(NS(=O)(=O)c4ccc(Cl)cc4)cc3C(=O)N([C@@H](C)CO)C[C@H]2C)cc1,·,–,–,26,·,·
COCCSc1ccccc1C(=O)N1CCN(c2ccccc2)CC1,–,–,–,–,–,–
COc1cccc(NC(=O)N(C)C[C@H]2Oc3cc(C#Cc4ccccc4)ccc3S(=O)(=O)N([C@@H](C)CO)C[C@H]2C)c1,·,–,1.4,·,·,·
O=C(O)C1C(c2ccccc2)c2ccccc2C(O)C1CO (stereo not drawn),–,–,43,·,–,–
CCOc1ccccc1NC(=O)C1CCN(c2ccc(S(=O)(=O)N3CCCC3)cc2)CC1,–,–,–,17,–,–
CCC(=O)Nc1ccc2c(c1)OC[C@@H](C)N(Cc1ccccc1F)C[C@@H](C)[C@@H](OC)CN(C)C2=O,·,–,–,30!,·,·
CCCC(=O)Nc1ccc2c(c1)C(=O)N(C)[C@H]1CC[C@@H](CC(=O)Nc3ccccc3)O[C@@H]1CO2,·,–,–,–,·,·
O=C(NC(Cc1ccc(O)cc1)C(=O)O)c1ccco1 (stereo not drawn),–,·,43,–,–,–
Cc1nn(-c2ccccc2)c2sc(C(=O)OCn3nnc4ccccc4c3=O)cc12,–,–,–,17,–,–
CC(C)CC(=O)Nc1ccc(C(=O)Cn2nc(C(=O)O)c3ccccc3c2=O)cc1,–,–,·,·,–,–
O=C(NCC[C@H]1CC[C@@H](NC(=O)C2CC2)[C@H](CO)O1)c1cc(Cl)cc(Cl)c1,·,–,–,–,·,·
N#Cc1cc(-c2ccccc2)cnc1Cl,–,·,·,·,37,–
CCCC#Cc1ccc([C@H]2[C@H]3CN(C(=O)Cc4cccnc4)CC(=O)N3[C@H]2CO)cc1,·,·,·,22,·,·
C[C@@H]1CN([C@H](C)CO)C(=O)c2cccc(NC(=O)Nc3ccc(C(F)(F)F)cc3)c2O[C@@H]1CN(C)C(=O)NC1CCCCC1,·,–,–,–,·,·
CS(=O)(=O)N(CC(=O)Nc1ccc(S(=O)(=O)N2CCCC2)cc1)c1ccccc1,–,·,43,–,–,–
O=C(Cn1c(C(F)(F)F)nc2ccccc21)N=Nc1c(O)[nH]c2ccc(Br)cc12,–,–,43,–,–,–
COc1ccc(C2=C(c3ccccc3)OC(OC)c3cc(F)ccc32)cn1 (stereo not drawn),·,·,–,–,·,·
COc1ccc(CNc2ncnc3cc(Cl)ccc23)cc1OC,–,·,43,–,–,–
c1ccc(-c2noc(CC3CCCCC3)n2)cc1,–,–,42.9,–,–,–
OCCN(CCO)CC(O)CN(c1ccccc1)c1ccccc1 (stereo not drawn),–,–,–,–,–,–
COc1ccc(/C=N/NC(=O)CNc2ccc(Br)cc2)c(C(=O)O)c1OC,–,·,44.0,–,–,–
CCOC(=O)c1ccc(N2C(=O)C(C)=C(C)C2=O)cc1,–,·,·,·,38,–
COc1ccc(NC(=O)Nc2ccc3c(c2)CC(=O)N([C@H](C)CO)C[C@H](C)[C@@H](CN(C)Cc2ccc(Oc4ccccc4)cc2)O3)cc1,·,–,–,22.7,·,·
C[C@@H]1CN([C@@H](C)CO)C(=O)c2cc(NC(=O)NC3CCCCC3)ccc2O[C@H]1CN(C)S(=O)(=O)c1ccc(Cl)cc1,·,–,–,–,·,·
COc1ccccc1CC(=O)N1CCN(c2ccccc2)CC1,–,–,–,–,–,–
SMILES,CDK5 p35 inh,PglD inh,FGF22 binding,SIRT5 inh,PvdQ acylase,dFosB activator
C[C@H]1CCCCO[C@@H](CN(C)C(=O)CCC(F)(F)F)[C@@H](C)CN([C@@H](C)CO)C(=O)c2cc(NC(=O)NC3CCCCC3)ccc2O1,·,–,–,–,·,·
C[C@@H]1CN([C@H](C)CO)C(=O)c2cc(NC(=O)Nc3cccc4ccccc34)ccc2O[C@H]1CN(C)C(=O)Nc1ccc2c(c1)OCO2,·,–,–,–,·,·
O=C1NCCN(Cc2c(F)cccc2Cl)C1CC(=O)N1CCCO1 (stereo not drawn),–,–,–,–,–,–
Cc1noc(C)c1-c1ccc(C(=O)Nc2cccc(C(F)(F)F)c2)c2occc12,·,–,–,19.0,·,·
CCC(CC)NC(=O)COC(=O)CCC(=O)c1cccs1,–,·,43,–,–,–
COc1ccc(C(=O)Nc2ccc(NC(=O)c3cccs3)cc2)cc1Cl,–,·,43.1,–,–,?
CC(=O)c1cn(N(C)c2ncc(C(F)(F)F)cc2Cl)c(=O)[nH]c1=O,–,·,–,–,–,–
CCN(CC)CCOC(=O)c1ccc(N/C=C(/C#N)c2nc(-c3ccc4c(c3)OCO4)cs2)cc1,–,–,–,–,–,92.5
